From PubChem BioAssay
Only some compounds are listed: those with a hit (about 1.8% of all), similar ones and a draw of the others.
PrPC surface inh: inhibitors of human cell surface prion protein PrPC; P04156; TR-FRET read-out; inhibition, % at 13.8 µM; hit rate 0.43% among 370,000; in the data active = inhibition above about 24%
MazEF act: increases E. coli MazEF RNase cleavage of RNA; P0AE70; FAM/BHQ RNA-DNA oligo cleavage fluorescence, 5 h; activation, % at 20 µM; hit rate 0.32% among 350,000; AID 504720; in the data active = activation above about 50%
Target sequence (P0AE70 whole entry, looked up): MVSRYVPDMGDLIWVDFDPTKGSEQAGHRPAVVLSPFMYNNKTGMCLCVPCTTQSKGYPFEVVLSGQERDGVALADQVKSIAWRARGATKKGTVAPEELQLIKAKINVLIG
PrP 5UTR inh: suppresses PrP 5' UTR mRNA reporter expression; hit rate 0.35% among 340,000; cell-based PrP 5' UTR mRNA reporter, plate reader; AID 488862; inhibition, % (concentration not given with the values); in the data active = inhibition above about 52%
PriA SSB inh: inhibitors of Klebsiella pneumoniae PriA binding to SSB C-terminal tail | inhibition, % at 33 µM | hit rate 0.6% among 430,000 | AlphaScreen SSBct-PriA binding, biotinylated peptide | AID 1272365; in the data active = inhibition mostly above about 37%, no sharp cut-off; inactive = mostly below about 20%
PfHsp40 yeast: restores yeast growth despite PfHsp40 toxicity; growth rescue, % at 12.5 µM; AID 504582; S. cerevisiae expressing PfHsp40, growth rescue, ATP luminescence; hit rate 0.68% among 340,000; in the data active = growth rescue above about 28%, passing the limit was not always enough;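 also: yeast W303a lacking pdr1 and pdr3 grown in galactose medium; growth measured after three days at 30 °C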
Of the large screens only hits and unclear results are named; the others gave an inactive call.

O=C1C(=Cc2cccn2-c2ccccc2)C(=O)c2ccccc21	MazEF act 242
Cc1ccc(NC(=O)/C(C#N)=C/c2ccc(C)s2)c(C)c1	MazEF act 190
COc1ccc(O)c(C(=O)CC(=O)c2cccnc2)c1	none
S=C(NC1CCCC1)N1CCN(c2cccc(Cl)c2)CC1	PfHsp40 yeast 47
COc1cccc(C(=O)N/N=c2/oc3ccccc3cc2C(N)=O)c1	none (no result: PriA SSB inh)
N#C/C(=C/c1ccc(-c2cc([N+](=O)[O-])ccc2Cl)o1)C(N)=O	none
CCOC(=O)CSc1nnc(CSc2nc(C)cc(C)n2)n1Cc1ccco1	MazEF act 74.0
COc1cccc2sc(N(CCCn3ccnc3)C(=O)c3ccco3)nc12	PriA SSB inh 56.9 (no result: PrPC surface inh, MazEF act, PrP 5UTR inh, PfHsp40 yeast)
N#Cc1nc(-c2cccs2)oc1NCCc1ccccc1	PfHsp40 yeast 106
COc1ccc2c(c1)OC[C@H]1[C@H]2N2C(=O)c3cc(C)ccc3NC(=O)[C@@]2(C)[C@H]1c1ccccc1	PfHsp40 yeast 297 (no result: PrPC surface inh)
S=c1[nH]nc2ccc3ccccc3n12	none (no result: MazEF act, PrP 5UTR inh, PfHsp40 yeast)
COc1cc(N=Nc2ccc(C)cc2S(N)(=O)=O)c(C)cc1N	PriA SSB inh 48
CC(C)C[C@H]1CNC(=S)N1C[C@H]1CCCN1C[C@H](Cc1ccccc1)N1C[C@H](Cc2ccc(O)cc2)N(CC2CCCCC2)C1=S	none (no result: MazEF act, PrP 5UTR inh, PriA SSB inh, PfHsp40 yeast)
CCOc1ccccc1NC(=O)c1nnn(CC(=O)Nc2ccc3c(c2)OCO3)c1N	none
COc1cc(/C=C(\C#N)c2nc3ccccc3[nH]2)ccc1OC(=O)c1ccco1	MazEF act 56
COc1ccc(C(C)Nc2ncc3c(=O)n(-c4ccccc4)c(=O)[nH]c3n2)cc1OC (stereo not given)	none (no result: PrPC surface inh, MazEF act, PrP 5UTR inh, PfHsp40 yeast)
COc1ccc(CCNC(=O)NCCc2ccc3c(c2)CCCN3C)cc1	PriA SSB inh 50 (no result: PrPC surface inh, MazEF act, PrP 5UTR inh, PfHsp40 yeast)
Cc1cc(=O)[nH]c(NN=Cc2ccc(N(C)C)cc2)n1	none (no result: PrPC surface inh, MazEF act, PrP 5UTR inh, PfHsp40 yeast)
COc1ccccc1CNC(=O)C1CCN(S(=O)(=O)c2cccc3nonc23)CC1	none
c1ccc(-n2c(SCc3nc(-c4cccs4)no3)nnc2-c2ccco2)cc1	PriA SSB inh 87
COc1cc(OC)c2c(-c3ccccc3)cc(=O)oc2c1C(CCN1CCOCC1)c1ccc(N(C)C)cc1 (stereo not given)	PriA SSB inh 39
Cn1c(-c2c(N)n(CCc3ccccc3)c3nc4ccccc4nc23)nc2ccccc21	none (no result: PrPC surface inh)
CCCOC(=O)c1ccc(NC(=O)CC(C)(C)C)cc1	PfHsp40 yeast 51.7
Cc1ccc(O)c(-c2cc(-c3ccccc3C)[nH]n2)c1	PfHsp40 yeast 322
CCOC(=O)c1nc(Nc2ccc(Nc3ccccc3)cc2)c2ccccc2n1	PriA SSB inh 47
Cc1ccc2c(c1)N(CC(=O)Nc1nccs1)C(=O)CO2	none
CC(OC(=O)c1cc2sccc2n1C)C(=O)NCC1CCCO1 (stereo not given)	PfHsp40 yeast 106
NS(=O)(=O)c1cccc(NC(=O)COC(=O)C2CCN(S(=O)(=O)c3cccs3)CC2)c1	none
CCN1CCCc2cc(CCNC(=O)C(=O)NCCOC)ccc21	PriA SSB inh 68.0 (no result: PrPC surface inh, MazEF act, PrP 5UTR inh, PfHsp40 yeast)
C=C(CCO)C1=CCN(S(=O)C(C)(C)C)[C@@H]1CCO (stereo not given in full)	none
Cc1ccc(/C=C2/Sc3ccc(C(=O)N4CCN(C)CC4)cc3NC2=O)cc1	none
COc1cc([N+](=O)[O-])ccc1NC(=O)CSc1nc2ccccc2n1-c1ccccc1	none (no result: MazEF act, PrP 5UTR inh, PriA SSB inh, PfHsp40 yeast)
COC(=O)c1ccccc1NC(=O)NCc1ccncc1	MazEF act 114.1
COC(=O)c1nnn(CC(=O)Nc2cccc(OC)c2)c1C(=O)OC	PfHsp40 yeast 80
CCC(Oc1ccc(Br)cc1Cl)C(=O)Nc1nnc(C2CC2)s1 (stereo not given)	PfHsp40 yeast 60
FC(F)(F)c1ccccc1NC(=S)NN=C1CC2CC=CC12 (stereo not given)	none (no result: PrPC surface inh, MazEF act, PrP 5UTR inh, PfHsp40 yeast)
Cc1ccccc1C1c2[nH]c3ccccc3c2CCN1CCCn1cccn1 (stereo not given)	none
NC(=NOC(=O)COc1ccc2ccccc2c1)c1cccnc1	none (no result: PrPC surface inh, MazEF act, PrP 5UTR inh, PfHsp40 yeast)
COc1cc(C(=O)Oc2cc(N)n(S(=O)(=O)c3ccc(F)cc3)n2)cc(OC)c1OC	MazEF act 245
O=C(NN=Cc1ccc(-c2ccc([N+](=O)[O-])cc2)o1)c1ccc2c(c1)OCO2	none (no result: PrPC surface inh, MazEF act, PrP 5UTR inh, PfHsp40 yeast)
OCc1ccnc(-c2ccccn2)n1	PriA SSB inh 89 (no result: PrPC surface inh, MazEF act, PrP 5UTR inh, PfHsp40 yeast)
CC(=O)Nc1nc(C2CC2)cc(-c2ccccc2)c1C#N	none
COc1ccc(S(=O)(=O)N(CCc2ccccc2)CC(N)=O)cc1	PfHsp40 yeast 104.5
CCCCCCCCCCCCCCCC(=O)OC(CC(=O)O)C[N+](C)(C)C (stereo not given)	PfHsp40 yeast 125
CCNC(=O)CN(c1ccc(Oc2ccccc2)cc1)S(=O)(=O)c1ccccc1	PfHsp40 yeast 60
CCOC(=O)c1c(-c2ccc(OC)cc2)csc1N	PriA SSB inh 40 (no result: PrPC surface inh, MazEF act, PrP 5UTR inh, PfHsp40 yeast)
O=C(CSc1ncnc2ccccc12)Nc1nccs1	none (no result: PrPC surface inh, MazEF act, PrP 5UTR inh, PfHsp40 yeast)
CN(N=Cc1cccc2cccnc12)c1ccc([N+](=O)[O-])cc1[N+](=O)[O-]	MazEF act 935
COc1ccc(N2C(=O)C(Cl)=C(Nc3ccccc3OC)C2=O)cc1	none
Cc1ccc(C=Nn2c(-c3ccccn3)n[nH]c2=S)o1	PriA SSB inh 72 (no result: PrPC surface inh, MazEF act, PrP 5UTR inh, PfHsp40 yeast)
Nc1ccc(Nc2ccccc2)c(Cl)c1	PriA SSB inh 52
Cc1ccc(NC(=O)CSc2nnc(CCC(=O)O)c(=O)[nH]2)cc1	none
CN(C)c1ccc(NC(=S)NC23CC4CC(CC(C4)C2)C3)cc1	PriA SSB inh 45
O=C(Nc1ccccc1)OCCOc1ccc(Cl)cc1Cl	none
COC(=O)c1cc(=O)n(-c2ccc(C(F)(F)F)cc2)[nH]1	PfHsp40 yeast 190
O=C1OC(Nc2cc(Br)cc3cccnc23)c2ccccc21 (stereo not given)	PriA SSB inh 74
Cc1cc(C(=O)N/N=C/c2ccc(-c3cccc(Cl)c3Cl)o2)n[nH]1	MazEF act 50.8 (no result: PriA SSB inh)
Cc1ccc(NC(=O)c2[nH]cnc2C(=O)NN)cc1	none
Cc1cc(S(=O)(=O)N2CCCCC2)ccc1OCC(=O)N1CCCC1	none
COc1cc([N+](=O)[O-])ccc1-c1ccc(/C=N\n2cnnc2)o1	MazEF act 154 (no result: PriA SSB inh)
CC(C)C1Nc2ccc(S(=O)(=O)N3CCOCC3)cc2NC1=O (stereo not given)	none
O=C(c1csc2c1CCCC2)N1CCN(c2ccc(F)cc2)CC1	MazEF act 53
CCN(Cc1cc(=O)n2ccsc2n1)c1cccc2ccccc12	PfHsp40 yeast 178
CC(CCC1CC(C)(C)OC1=O)=NNC(N)=S (stereo not given)	none (no result: PrPC surface inh, MazEF act, PrP 5UTR inh, PfHsp40 yeast)
CC(/C=C/c1ccco1)=N\NC(=O)c1cc(Cl)ccc1O	PfHsp40 yeast 75 (no result: PriA SSB inh)
Cc1ccc(Nc2ccc(S(=O)(=O)N3CCOCC3)cc2[N+](=O)[O-])cc1C	PriA SSB inh 69
CCN(CC)c1ccc(C=NNC(=O)c2cccc(S(=O)(=O)N3CCOCC3)c2)c(O)c1	none (no result: PrPC surface inh, MazEF act, PrP 5UTR inh, PfHsp40 yeast)
CCc1ccc(CN(C)C(=O)c2cc(COc3cccc(C(F)(F)F)c3)on2)nc1	PfHsp40 yeast 112.4
O=C(Nc1ccncc1)Nc1ccc(Cl)cc1	none
